Assay results: PubChem BioAssay (NCATS)
Results filed as inconclusive are left out. The source made the active and inactive calls. Unless noted, the call rests on the fitted dose curve; in most records, active means well fitted curve in the direction sought with a large enough effect; inconclusive means small, poorly fitted or top-dose-only effect, or another doubt; inactive means no such curve, though single readings can be large; an effect the other way counts as inactive or inconclusive.

Tests used:
[1] = biological target: Ubiquitin carboxyl-terminal hydrolase 2 (Homo sapiens) (UniProt O75604); assay: qHTS Validation Assay for Inhibitors of Ubiquitin-specific Protease USP2a Using CHOP2 as the Reporter (AID 463106)
Sequence of Ubiquitin carboxyl-terminal hydrolase 2 (Homo sapiens) (O75604 whole entry, looked up): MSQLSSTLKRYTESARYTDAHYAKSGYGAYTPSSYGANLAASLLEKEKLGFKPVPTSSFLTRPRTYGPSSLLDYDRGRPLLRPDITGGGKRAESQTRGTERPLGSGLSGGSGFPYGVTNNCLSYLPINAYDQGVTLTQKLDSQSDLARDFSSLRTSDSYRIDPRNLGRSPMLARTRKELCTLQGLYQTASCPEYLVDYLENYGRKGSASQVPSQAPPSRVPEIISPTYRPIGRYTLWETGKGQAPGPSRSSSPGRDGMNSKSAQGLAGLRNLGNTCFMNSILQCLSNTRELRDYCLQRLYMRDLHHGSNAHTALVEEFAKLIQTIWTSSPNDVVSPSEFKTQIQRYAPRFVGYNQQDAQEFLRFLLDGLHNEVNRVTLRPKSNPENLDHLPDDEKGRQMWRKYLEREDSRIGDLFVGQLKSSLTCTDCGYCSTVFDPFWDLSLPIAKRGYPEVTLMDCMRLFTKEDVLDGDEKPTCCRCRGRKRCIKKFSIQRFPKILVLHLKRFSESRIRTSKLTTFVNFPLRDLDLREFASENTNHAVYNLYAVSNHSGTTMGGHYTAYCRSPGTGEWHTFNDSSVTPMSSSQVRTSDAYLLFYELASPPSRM
Procedure, shortened: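 Fluorescence read-out at Ex 485nm/Em 531nm after 60min RT, following addition of 25nM Ub-CHOP2 plus 25nM reporter substrate to USP2 core (10nM) pretreated 30min with compound. Data normalized to NEM full inhibition; concentration-response curves fitted.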

[2] = biological target: DNA polymerase III PolC-type (Bacillus subtilis (strain 168)) (UniProt P13267); assay: qHTS Validation Assay for the Inhibitors of DNA Replication in Gram-Positive Bacteria (AID 485295);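 further: reconstituted holoenzyme with PolC plus beta clamp SSB and primase; PicoGreen fluorescence of double-stranded DNA made on primed circular M13 template; series mostly up to about 57 µM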
Sequence of DNA polymerase III PolC-type (Bacillus subtilis (strain 168)) (P13267 whole entry, looked up): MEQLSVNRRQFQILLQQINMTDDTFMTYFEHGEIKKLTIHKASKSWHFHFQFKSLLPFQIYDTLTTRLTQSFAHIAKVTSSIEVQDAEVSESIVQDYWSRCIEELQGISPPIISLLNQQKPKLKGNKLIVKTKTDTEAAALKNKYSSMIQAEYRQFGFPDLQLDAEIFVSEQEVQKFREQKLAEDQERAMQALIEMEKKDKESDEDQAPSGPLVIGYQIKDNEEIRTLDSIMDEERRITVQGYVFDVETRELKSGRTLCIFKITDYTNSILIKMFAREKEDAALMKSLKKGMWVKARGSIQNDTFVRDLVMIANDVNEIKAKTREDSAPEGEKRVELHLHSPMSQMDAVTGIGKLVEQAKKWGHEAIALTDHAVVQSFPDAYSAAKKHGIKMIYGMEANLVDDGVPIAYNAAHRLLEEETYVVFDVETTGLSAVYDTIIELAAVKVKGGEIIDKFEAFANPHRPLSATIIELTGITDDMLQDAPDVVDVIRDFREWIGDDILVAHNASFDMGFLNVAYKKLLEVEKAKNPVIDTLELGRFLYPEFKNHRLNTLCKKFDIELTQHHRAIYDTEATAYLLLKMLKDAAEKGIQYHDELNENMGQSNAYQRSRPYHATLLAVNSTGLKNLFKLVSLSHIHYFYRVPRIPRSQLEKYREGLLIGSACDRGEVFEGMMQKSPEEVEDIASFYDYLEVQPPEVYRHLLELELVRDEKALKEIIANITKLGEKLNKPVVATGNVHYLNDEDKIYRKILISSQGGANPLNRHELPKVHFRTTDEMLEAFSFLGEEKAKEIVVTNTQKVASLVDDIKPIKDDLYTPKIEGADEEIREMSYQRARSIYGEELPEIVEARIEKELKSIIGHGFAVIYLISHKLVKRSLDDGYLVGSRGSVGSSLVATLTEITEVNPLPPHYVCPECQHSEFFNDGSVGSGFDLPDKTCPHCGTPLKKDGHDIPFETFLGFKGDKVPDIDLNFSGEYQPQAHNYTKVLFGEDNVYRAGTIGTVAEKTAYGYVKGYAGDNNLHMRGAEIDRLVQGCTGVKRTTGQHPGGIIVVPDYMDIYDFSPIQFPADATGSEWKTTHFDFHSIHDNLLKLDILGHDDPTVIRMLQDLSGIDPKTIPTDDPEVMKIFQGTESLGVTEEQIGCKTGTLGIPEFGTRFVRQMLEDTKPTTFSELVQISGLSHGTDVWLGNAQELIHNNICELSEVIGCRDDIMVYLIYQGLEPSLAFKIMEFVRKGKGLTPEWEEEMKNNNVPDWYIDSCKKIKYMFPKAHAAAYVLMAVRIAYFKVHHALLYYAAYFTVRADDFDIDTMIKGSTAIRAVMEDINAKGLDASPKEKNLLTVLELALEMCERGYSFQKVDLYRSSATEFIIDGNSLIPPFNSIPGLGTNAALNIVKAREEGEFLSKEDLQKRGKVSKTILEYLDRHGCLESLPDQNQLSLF
Procedure, shortened: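 Primed replication of single-stranded M13Gori by a four-protein B. subtilis holoenzyme is measured at room temperature. Double-stranded product is quantified by PicoGreen fluorescence after an EDTA stop; inhibition is scaled between DMSO and EDTA controls.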

[3] = biological target: Tumor susceptibility gene 101 protein (Homo sapiens) (UniProt Q99816); assay: qHTS Validation Assay for Iinhibitors of HIV-1 Budding by Blocking the Interaction of PTAP/TSG101 (AID 485342; calls by dose curve)
Sequence of Tumor susceptibility gene 101 protein (Homo sapiens) (Q99816 whole entry, looked up, the tested form may be a part): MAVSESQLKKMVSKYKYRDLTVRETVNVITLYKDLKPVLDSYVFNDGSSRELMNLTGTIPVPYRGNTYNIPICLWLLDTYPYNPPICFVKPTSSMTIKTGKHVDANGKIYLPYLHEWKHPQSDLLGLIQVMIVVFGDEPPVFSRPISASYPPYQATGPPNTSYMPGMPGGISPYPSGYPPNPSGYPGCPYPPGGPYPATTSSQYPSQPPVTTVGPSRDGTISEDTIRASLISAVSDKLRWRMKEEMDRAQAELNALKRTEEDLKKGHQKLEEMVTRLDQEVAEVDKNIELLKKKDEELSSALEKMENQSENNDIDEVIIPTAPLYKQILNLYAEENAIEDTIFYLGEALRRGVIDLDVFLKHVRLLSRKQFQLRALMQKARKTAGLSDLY
Procedure, shortened: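 Fluorescence anisotropy measured PTAP-Tsg101 interaction. Final concentrations were 10 uM protein domain and 50 nM labeled peptide, equilibrated 20 min at room temperature.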

[4] = qHTS Validation Assay to Find Inhibitors of Chronic Active B-Cell Receptor Signaling (AID 485345; active means well fitted curve in the direction sought with a large enough effect in the main read-out, with a control signal flat, not every such curve was filed as active)
Procedure, shortened: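 TMD8 ABC-DLBCL cells stably carrying doxycycline-inducible IkappaBalpha–green luciferase fusion plus unfused red luciferase; compounds 46 uM to 3 nM, 4 h at 37C with doxycycline. Corrected green/red luminescence ratio normalized to 10 uM MG-132 and basal cell wells; curves fitted.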

[5] = biological target: Beta-2 adrenergic receptor (Homo sapiens) (UniProt P07550); assay: qHTS validation assay of beta-arrestin-biased ligands of beta2-adrenergic receptor (AID 485366)
Sequence of Beta-2 adrenergic receptor (Homo sapiens) (P07550 whole entry, looked up): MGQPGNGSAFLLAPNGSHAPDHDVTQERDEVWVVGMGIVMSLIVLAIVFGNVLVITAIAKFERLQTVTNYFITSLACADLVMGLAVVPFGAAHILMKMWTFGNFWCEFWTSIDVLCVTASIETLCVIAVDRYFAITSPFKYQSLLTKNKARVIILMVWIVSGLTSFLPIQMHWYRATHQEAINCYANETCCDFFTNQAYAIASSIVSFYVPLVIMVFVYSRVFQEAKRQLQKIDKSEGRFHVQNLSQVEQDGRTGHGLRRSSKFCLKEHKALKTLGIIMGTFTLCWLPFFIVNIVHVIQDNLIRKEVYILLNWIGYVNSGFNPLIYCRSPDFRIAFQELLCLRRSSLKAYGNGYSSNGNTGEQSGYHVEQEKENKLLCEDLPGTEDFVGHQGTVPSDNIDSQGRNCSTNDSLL
Procedure, shortened: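 qHTS, Tango cells, 1500 cells/well, DMEM + 1% FBS. Cpd 18 hr at 37 degrees C. Luciferin/ATP/CoA detection mix, 15 min RT, luminescence read. %Activity from corrected signal; CRC fit, curve class.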

[6] = biological target: Thioredoxin reductase 1, cytoplasmic (Rattus norvegicus) (UniProt O89049); assay: qHTS Assay for Inhibitors of Mammalian Selenoprotein Thioredoxin Reductase 1 (TrxR1) (AID 488773); settings: Potency: inhibition; further: nearly all actives have a fitted effect of over 40% in size; further: potency means the concentration at half of the fitted maximal effect
Sequence of Thioredoxin reductase 1, cytoplasmic (Rattus norvegicus) (O89049 whole entry, looked up): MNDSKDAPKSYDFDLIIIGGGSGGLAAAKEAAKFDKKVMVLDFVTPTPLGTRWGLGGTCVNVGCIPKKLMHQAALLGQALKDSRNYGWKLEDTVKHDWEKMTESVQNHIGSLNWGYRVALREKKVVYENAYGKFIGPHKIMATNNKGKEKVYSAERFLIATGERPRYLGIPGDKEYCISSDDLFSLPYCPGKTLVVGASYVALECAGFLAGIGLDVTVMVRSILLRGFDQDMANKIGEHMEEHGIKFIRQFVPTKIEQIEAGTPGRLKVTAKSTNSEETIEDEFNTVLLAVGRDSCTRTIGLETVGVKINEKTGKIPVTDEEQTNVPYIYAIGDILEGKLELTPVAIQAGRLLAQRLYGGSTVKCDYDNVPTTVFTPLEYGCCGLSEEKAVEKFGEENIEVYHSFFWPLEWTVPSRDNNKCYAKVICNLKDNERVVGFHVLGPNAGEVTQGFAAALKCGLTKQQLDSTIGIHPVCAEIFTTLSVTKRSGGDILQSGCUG
Procedure, shortened: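 Inhibition is scored from the loss of NADPH fluorescence between first and last reads of an 8-min kinetic run. Selenite (400 uM) was the substrate, added after 15 min compound preincubation at room temperature.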

[7] = Quantitative high throughput screen for delayed death inhibitors of the malarial parasite plastid, 96 hour incubation (AID 488745); further: nearly all actives have a fitted effect of over 70% in size; further: potency means the concentration at half of the fitted maximal effect
Procedure, shortened: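 Decreased firefly luciferase luminescence indicates inhibited growth of reporter-integrated P. falciparum after two generations (96 h, 37 C, 5% CO2). Infected erythrocytes at 0.1% parasitemia, 2% hematocrit, in Albumax-supplemented RPMI 1640.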

[8] = biological target: Thioredoxin reductase 1, cytoplasmic (Rattus norvegicus) (UniProt O89049); assay: qHTS Assay for Substrates of Mammalian Selenoprotein Thioredoxin Reductase 1 (TrxR1) (AID 488772);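 further: series mostly up to about 57 µM; a drop in NADPH fluorescence below the no-compound background marks a TrxR1 substrate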
Procedure, shortened: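 In this dual-purpose format, potential substrates are identified from the first fluorescence read after selenite addition, not from the 8-minute delta. Rat enzyme is preincubated with NADPH and then with compound at ~22 deg C.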

[9] = biological target: ATP-dependent 6-phosphofructokinase (Trypanosoma brucei brucei) (UniProt O15648); assay: qHTS Validation Assay to Find Inhibitors of T. brucei phosphofructokinase (AID 485368); further: potency means the concentration at half of the fitted maximal effect
Sequence of ATP-dependent 6-phosphofructokinase (Trypanosoma brucei brucei) (O15648 whole entry, looked up): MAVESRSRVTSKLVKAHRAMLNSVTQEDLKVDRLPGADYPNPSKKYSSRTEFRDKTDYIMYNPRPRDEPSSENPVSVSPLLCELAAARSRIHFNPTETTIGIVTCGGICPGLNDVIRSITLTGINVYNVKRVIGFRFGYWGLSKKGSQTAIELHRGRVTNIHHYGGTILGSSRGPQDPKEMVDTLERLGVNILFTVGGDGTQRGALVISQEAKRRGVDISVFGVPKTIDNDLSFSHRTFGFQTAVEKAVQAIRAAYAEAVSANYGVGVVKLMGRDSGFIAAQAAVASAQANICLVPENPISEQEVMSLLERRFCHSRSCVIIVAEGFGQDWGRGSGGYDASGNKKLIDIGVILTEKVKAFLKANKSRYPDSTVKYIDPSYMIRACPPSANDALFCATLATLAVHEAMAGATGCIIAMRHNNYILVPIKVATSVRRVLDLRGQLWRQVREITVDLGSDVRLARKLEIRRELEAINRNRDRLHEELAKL
Procedure, shortened: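 Luminescent ADP detection measures PFK turnover of fructose-6-phosphate (0.5 mM) with ATP (0.1 mM) at pH 8.0. Reaction runs 45 min at room temperature with 1.25 nM enzyme; inhibitors tested as titrations up to 57 uM.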

[10] = Quantitative high throughput screen for delayed death inhibitors of the malarial parasite plastid, 48 hour incubation (AID 488752); further: nearly all actives have a fitted effect of over 65% in size; further: potency means the concentration at half of the fitted maximal effect
Procedure, shortened: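 One-generation (48 h) growth assay: a decrease in luciferase signal from an integrated reporter in P. falciparum-infected red cells (0.1% parasitemia, 2% hematocrit) after compound exposure at 37 C indicates parasite inhibition.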

Measured: Potency

CCCN(CCC)[C@@H]1CCc2cccc(O)c2C1
inactive: [1] | [2] | [3] | [4] | [5] | [6]

COc1ccc(CNC(=O)/C=C/c2ccc3[nH]cc(CCN(C)C)c3c2)cc1
active: [7] 11.7 µM
not listed: [9] | [10]
inactive: all other assays above

COc1ccc2c(c1)[C@@]13CCCC[C@H]1[C@@H](C2)NCC3
not listed: [4] | [8] | [10]
inactive: all other assays above

CCCN(CCC)[C@H]1CCc2c(F)ccc(O)c2C1
active: [7] 2.94 µM | [10] 2.94 µM
not listed: [8] | [9]
inactive: all other assays above

CN1CC[C@@]2(C)c3cc(O)ccc3N(C)C12 (stereo partly specified)
active: [10] 14.7 µM
inactive: [1] | [2] | [3] | [4] | [5]

C=CCN1C[C@@H](C)N([C@H](c2ccc(C(=O)N(CC)CC)cc2)c2cccc(OC)c2)C[C@@H]1C
active: [7] 4.65 µM | [10] 5.22 µM
not listed: [8] | [9]
inactive: all other assays above

CC(Cc1ccc(OCC(=O)O)cc1)NCC(O)c1cccc(Cl)c1 (stereo unspecified)
not listed: [8] | [9]
inactive: all other assays above

COc1ccc2c(c1)C13CCCCC1C(C2)N(C)CC3 (stereo unspecified)
not listed: [7] | [8] | [9]
inactive: all other assays above

O=S1(=O)N(CCN2CC=C(c3c[nH]c4cc(F)ccc34)CC2)c2cccc3c2N1CCC3
active: [7] 0.465 µM | [10] 1.47 µM
not listed: [8] | [9]
inactive: all other assays above

CCCN(CCC)CCc1ccc(O)c(O)c1
not listed: [8] | [9]
inactive: all other assays above

C[N+]1(C)CCOC(O)(c2ccc(-c3ccc(C4(O)C[N+](C)(C)CCO4)cc3)cc2)C1 (stereo unspecified)
not listed: [9] | [10]
inactive: all other assays above

CCCC[N+]1(C)C2CC(OC(=O)[C@H](CO)c3ccccc3)CC1C1OC12 (stereo partly specified)
not listed: [7] | [9] | [10]
inactive: all other assays above

O=[N+]([O-])c1cc(O)c(O)c([N+](=O)[O-])c1
not listed: [8] | [9]
inactive: all other assays above

N[C@@]1(C(=O)O)CC[C@@H](C(=O)O)C1
not listed: [8] | [9]
inactive: all other assays above

CCOC(=O)c1ncn2c1[C@@H]1CCCN1C(=O)c1cc(OC)ccc1-2
not listed: [8] | [9]
inactive: all other assays above

N=C(N)c1ccc(CS(=O)(=O)F)cc1
not listed: [7] | [9] | [10]
inactive: all other assays above

CCN1C[C@@]2(COC)C3[C@@H](OC)C4[C@@H]1C3([C@@H]1C[C@]3(O)[C@H](OC(=O)c5ccccc5)[C@@H]1[C@]4(OC(C)=O)[C@@H](O)[C@@H]3OC)[C@H](OC)C[C@H]2O
not listed: [7] | [9] | [10]
inactive: all other assays above

c1ccc2cc(CC3=NCCN3)ccc2c1
not listed: [7] | [9]
inactive: all other assays above

CP(=O)(O)C1=CCNCC1
not listed: [8] | [9]
inactive: all other assays above

CC(N)Cc1c[nH]c2ccc(OCc3cccs3)cc12 (stereo unspecified)
not listed: [7] | [9]
inactive: all other assays above

CNc1ccc2oc(C[C@H]3O[C@@]4(CC[C@H]3C)O[C@H]([C@H](C)C(=O)c3ccc[nH]3)[C@H](C)C[C@H]4C)nc2c1C(=O)O
active: [7] 0.104 µM | [10] 2.33 µM
inactive: [1] | [2] | [3] | [5] | [6]

COc1ccc2[nH]cc(CCN)c2c1
not listed: [2] | [9]
inactive: all other assays above

CCCCCCCCCCCCCC(=O)O[C@@H]1[C@@H](C)[C@@]2(O)[C@@H](C=C(CO)C[C@@]3(O)C(=O)C(C)=C[C@@H]23)C2C(C)(C)[C@@]21OC(C)=O (stereo partly specified)
active: [7] 11.7 µM
not listed: [4] | [9] | [10]
inactive: all other assays above

NCCc1c[nH]c2ccc(C(N)=O)cc12
not listed: [2] | [9]
inactive: all other assays above

CC(C)(C)c1cc(C=C(C#N)C#N)cc(C(C)(C)C)c1O
active: [7] 1.85 µM | [10] 1.47 µM | [6] 16.8 µM
inactive: [1] | [2] | [3] | [5]

NNC(=O)c1ccc(O)cc1
not listed: [4] | [8] | [9]
inactive: all other assays above

NCC(O)c1cc(O)c(O)cc1F (stereo unspecified)
active: [9] 4.78 µM
not listed: [2] | [6]
inactive: all other assays above

c1ccc2c(c1)[I+]c1ccccc1-2
inactive: [1] | [2] | [3] | [5] | [8]
active: [7] 0.131 µM | [10] 0.147 µM

CN(N=O)c1cc(O)ccc1O
inactive: [1] | [3] | [4] | [5] | [10]
active: [9] 7.57 µM | [6] 0.752 µM

N#C/C(=C/c1ccc(O)c(O)c1)C(N)=S
inactive: [1] | [3] | [4] | [5]

C[C@H](N)CN1CCc2ccc(Br)cc21
not listed: [4] | [9]
inactive: all other assays above

CCNC(=O)[C@H]1O[C@@H](n2cnc3c(N)ncnc32)[C@H](O)[C@@H]1O
inactive: [1] | [2] | [3] | [5] | [8] | [6]

C[N+](C)(C)CC#CCOC(=O)Nc1cccc(Cl)c1
active: [6] 21.2 µM
inactive: [1] | [3] | [4] | [5] | [9]

COc1ccc2c(c1)c(CCN1CCOCC1)c(C)n2C(=O)c1cccc(Cl)c1Cl
inactive: [1] | [2] | [3] | [5] | [9] | [6]

CCCn1c(C)c(C(=O)c2ccc3ccccc3c2)c2ccccc21
not listed: [4] | [8] | [9]
inactive: all other assays above

CCCn1c(=O)c2[nH]c(C3CCCC3)nc2n(CCCOC(=O)c2ccc(S(=O)(=O)F)cc2)c1=O
not listed: [4] | [7] | [9]
inactive: all other assays above

CCCN1CCc2cccc3c2[C@H]1Cc1ccc(O)c(O)c1-3
active: [9] 12 µM | [6] 23.8 µM
inactive: [1] | [2] | [3] | [5]

CN1CCc2cccc(Cl)c2CC1
not listed: [2] | [9]
inactive: all other assays above

NC(=O)COc1c(F)cc(SCCNS(=O)(=O)c2ccccc2)cc1F
not listed: [4] | [9]
inactive: all other assays above

C[Se]C[C@H](N)C(=O)O
not listed: [2] | [9]
inactive: all other assays above

CC1(C(=O)O)C2CCC(O2)C1(C)C(=O)O (stereo unspecified)
active: [7] 3.29 µM | [10] 5.22 µM
inactive: [1] | [2] | [3] | [5] | [6]

C[N+](C)(C)CC#CCN1CCCC1=O
not listed: [2]
inactive: all other assays above

C/C(O)=C(\C#N)C(=O)Nc1cc(Br)ccc1Br
not listed: [4] | [9]
inactive: all other assays above

NCCCP(=O)(O)O
not listed: [2]
inactive: all other assays above

C[N+]1(C)CCN(c2ccccc2)CC1
not listed: [4] | [9]
inactive: all other assays above

O=[N+]([O-])c1ccc2nc(N3CCNCC3)ccc2c1
not listed: [4] | [9]
inactive: all other assays above

NC(N)=NOCC[C@H](N)C(=O)O
not listed: [2] | [9]
inactive: all other assays above

COc1ccc2c(c1O)-c1cccc3c1[C@@H](C2)N(C)CC3
inactive: [1] | [2] | [3] | [5] | [6]

C[C@H](N)Cc1cccc(C(F)(F)F)c1
inactive: [1] | [3] | [4] | [5] | [9] | [6]

NC(C(=O)O)c1cc(=O)[nH]o1 (stereo unspecified)
not listed: [2] | [7] | [8]
inactive: all other assays above

N[C@@H](Cn1oc(=O)[nH]c1=O)C(=O)O
not listed: [2] | [8]
inactive: all other assays above

CN(C(=O)Cc1ccc(Cl)c(Cl)c1)C(CN1CCCC1)c1cccc(OCC(=O)O)c1 (stereo unspecified)
not listed: [2] | [9]
inactive: all other assays above

C#CCN[C@H](C)Cc1ccccc1
not listed: [2]
inactive: all other assays above

Clc1cc(I)cc(Cl)c1NC1=NCCN1
not listed: [2] | [9]
inactive: all other assays above

CN1C2CCC1CC(OC(c1ccccc1)c1ccc(Cl)cc1)C2 (stereo unspecified)
active: [7] 0.147 µM | [10] 6.57 µM

CN1CC[C@@]2(C)c3cc(OC(=O)Nc4ccccc4)ccc3N(C)[C@@H]12
inactive: [1] | [3] | [5] | [8] | [6]

NC(N)=Nc1ccc2[nH]c3c(c2c1)C[C@@]1(O)[C@H]2Cc4ccc(O)c5c4[C@@]1(CCN2CC1CC1)[C@H]3O5
active: [6] 26.7 µM
inactive: [1] | [3] | [10] | [8]
